Assay outcomes deposited in PubChem BioAssay by Center for Chemical Genomics, University of Michigan.
CDC25B CDK2 inh: primary biochemical HTRF screen for blockers of M-phase inducer phosphatase 2 binding to CDK2/cyclin A; HTRF CDC25B-CDK2/CyclinA binding, anti-His/anti-Flag; hits give high values; actives 0.72% (n = 94,000); z-score (test concentration not listed); P30305+P24941; AID 1259370, 2018; in the data active = z-score above about 3.2
HIV TAR-Tat: TAR RNA-Tat peptide displacers, HIV-1, primary screen, biochemical, FRET, FAM/TAMRA-labeled Tat | AID 1259389, 2018 | HIV-1 TAR RNA, Tat peptide displacement FRET; hits give high values | actives 0.6% (n = 100,000) | z-score (no concentration beside the values); active = z-score of 3 or more in at least 2 runs
* hit, by the source's call; nt = not tested or not shown. Shown are actives, neighbours in structure and some others; about 0.9% of the full set was active somewhere.

SMILES	CDC25B CDK2 inh	HIV TAR-Tat
CCCCCn1c(=O)c2c(nc3n2CCN3c2ccc(C)cc2)n(C)c1=O	nt	5.2*
CC1Oc2ccccc2N(CC(=O)N2CCN(c3cc(=O)n(C)c(=O)n3C)CC2)C1=O (stereo not given)	nt	1.9
CCCCNc1ncnc2sc(C(=O)O)c(C)c12	nt	0.95
Cc1ccc2oc(C(=O)Nc3sc4c(c3C(=O)NCc3ccco3)CCC4)cc(=O)c2c1	-0.74	-2.3
N#CC1=C2SCN(c3ccc(Br)cc3)CN2C(=O)CC1c1ccccc1F (stereo not given)	7.3*	-1.9
CCOC(=O)C1CCCN1c1ncc(Cl)cc1[N+](=O)[O-] (stereo not given)	14*	-9.8
COc1ccc(NC(=O)c2sc(=S)n3c2[nH]c(=O)c2sccc23)cc1OC	nt	9.2*
COc1cc(OC)c(NC2=NS(=O)(=O)C(c3ccc(C(C)C)cc3)=C2C)cc1Cl	-2.7	-4.1
Cc1oc(-c2ccc(Cl)cc2)nc1CSc1nnc(C)n2c1cc1occc12	nt	1.6
CCCN(CCC)C(=O)C(=O)c1c(C)n(C)c2ccccc12	-1.7	nt
O=C(O)c1cc(O)c2c(c1)[C@@H]([C@H]1c3cc(C(=O)O)cc(O)c3C(=O)c3c(O[C@H]4O[C@H](CO)[C@@H](O)[C@H](O)[C@H]4O)cccc31)c1cccc(O[C@H]3O[C@H](CO)[C@@H](O)[C@H](O)[C@H]3O)c1C2=O	nt	22*
COC(=O)C1=C(N)Oc2ccccc2C1C(C#N)C#N (stereo not given)	19*	nt
CC1CCN(S(=O)(=O)N2CCCC(C(=O)NCCCN3CCCC3=O)C2)CC1 (stereo not given)	nt	-0.14
O=C(CN1C(=O)c2cccnc2Sc2ccccc21)Nc1ccc2c(c1)OCCO2	nt	0.53
Cc1ccc2c(c1)C1C=CCC1C(C(=O)O)N2 (stereo not given)	-1.1	5.2
Cc1cc2c3c([nH]c2cc1S(=O)(=O)Nc1ccccc1)CCCC3=O	nt	-1.3
Cc1ccc(-c2n[nH]c3c2C(c2cccc(O)c2)NC3=O)cc1 (stereo not given)	nt	-0.78
Cc1ccc2nc(Nc3ccc4c(c3)OCO4)c3nnnn3c2c1	0.34	-2.6
O=C(Nc1cccnc1)c1ccc2cccc(O)c2n1	nt	6.4*
COc1ccc(C2CC(=O)N3CN(c4ccc(Br)cc4)CSC3=C2C#N)cc1OC (stereo not given)	5.6*	-0.65
COC(=O)C1=C(C(=O)OC)SC(=C2C(=S)C(C)(C)Nc3ccc(OC)cc32)S1	-6.5	1.3
CCOc1ccc2nc(NC(=O)Nc3cc(Cl)c(OC)cc3OC)sc2c1	-2.3	1.3
O=C(Nc1cccc(Cl)c1)c1nn(-c2ccc(F)cc2)ccc1=O	-0.38	1.2
COc1ccc(CNc2cc(C)nc3c(-c4ccc(OC)c(OC)c4)c(C)nn23)cc1	-2.5	0.44
CC1CCCCC1NC(=O)C1(C)Cn2c(cc3occc32)C(=O)N1c1ccc(Cl)cc1 (stereo not given)	nt	7.6*
SMILES	CDC25B CDK2 inh	HIV TAR-Tat
COc1cccc(C2CC(=O)N3CN(C)CSC3=C2C#N)c1OC (stereo not given)	4.3*	-0.83
CC1CCCCC1NC(=O)C1(C)Cn2c(cc3occc32)C(=O)N1C1CCCCC1 (stereo not given)	nt	3
O=c1c(NC2CCCCC2)c(-c2ccccc2)c1=O	nt	1.1
O=C1c2c(O)cccc2Cc2cccc(O)c21	nt	25*
CN1CCN(C(=O)C2CCCN(S(=O)(=O)N3CCCCC3)C2)CC1 (stereo not given)	nt	4
CCOc1ccc(S(=O)(=O)Nc2cc3c(c4ccccc24)OC2(C3)N(C)c3ccccc3C2(C)C)cc1 (stereo not given)	18*	nt
CN(C(=O)CSc1nc(-c2ccc3c(c2)OCO3)nc2cc(=O)[nH]n12)c1ccccc1	nt	2.8
NC(=O)CSc1nc2ccc(NC(=O)c3ccco3)cc2s1	12*	1.8
CC1CCCCC1NC(=O)Cn1cc2c(n1)CCCCCC2 (stereo not given)	0.65	0.06
Cc1ccc(-c2cc(C(=O)O)c3c(-c4ccccc4)[nH]nc3n2)cc1	nt	0.86
CC(C)Cn1cc(NC(=O)N(Cc2ccccc2)C(C)C)c2ccccc2c1=O	nt	6.6*
Cc1oc2c(O)c(O)ccc2c(=O)c1-c1ccccc1	-5	nt
Cc1c(C(=O)NCCCN2CCOCC2)sc2nc3n(c(=O)c12)CCCCC3	nt	1.5
Cc1ccccc1C1CC(=O)Nc2c(-c3ccccc3)csc21 (stereo not given)	nt	2
Cc1nc2sc(C(c3ccc(Cl)cc3)N3CCN(c4ccc(F)cc4)CC3)c(O)n2n1 (stereo not given)	-1.6	nt
CC1=C(C#N)c2nc(N)c(C#N)c(C)c2/C1=C/c1ccc(-c2ccc(C(=O)O)c(Cl)c2)o1	5.1*	nt
COc1cccc2c1Oc1[nH]c(-c3ccc(C(=O)O)cc3)nc(=S)c1C2	2.7	33*
C1=C(c2ccc3c(c2)c2c4n3CCNC4CCC2)CCC1 (stereo not given)	14*	nt
O=c1[nH]n(-c2ccc(S(=O)(=O)N3CCN(c4ccccc4)CC3)cc2)c(=O)c2ccccc12	-1.9	1.7
CN(C)CCCNc1cc(N2CCN(C3CCCCC3)CC2)c2noc3c2c1C(=O)c1ccccc1-3	-1.7	8.7*
O=C(CSc1nc(=O)n(CCN2CCOCC2)c2c1CCC2)Nc1ccc2c(c1)OCCO2	nt	2.2
O=C(O)CNc1cc(N2CCCC2)c2noc3c2c1C(=O)c1ccccc1-3	5.5*	-5.6
CC1CCCN(CCNc2cc(N(C)C)c3noc4c3c2C(=O)c2ccccc2-4)C1 (stereo not given)	-2.1	9.3*
Cc1nc(N2CCCC(C(=O)NC3CC3)C2)c2c(C)noc2n1 (stereo not given)	nt	11*
COc1ccc(C2CC(c3ccc(C)cc3)Nc3nnnn32)cc1OC (stereo not given)	nt	3.7
SMILES	CDC25B CDK2 inh	HIV TAR-Tat
Cc1cc(-c2ccc(C)c(S(=O)(=O)NCCN3CCCC3)c2)on1	nt	1.4
CC1CCC(NC(=O)C2(C)Cn3c(cc4occc43)C(=O)N2Cc2ccco2)CC1 (stereo not given)	nt	19*
COCCNc1cc(N2CCN(C(=O)c3ccco3)CC2)c2noc3c2c1C(=O)c1ccccc1-3	0.55	2.8
CC1=NS(=O)(=O)c2cc(C(=O)NC(C)C)ccc2N1CC(C)C	nt	0.98
Cc1cc(NC(=O)CC(C)CC2=NS(=O)(=O)c3ccccc3N2)ccc1Br (stereo not given)	nt	0.87
CC1(C)C(=O)Nc2ccc(S(=O)(=O)NCc3ccc4c(c3)OCO4)cc21	nt	1.1
CCCC(=O)Nc1ccc2c(c1)nc(Cn1ccnc1C)n2CCC	-1.2	-0.19
COc1ccc(/C=C/C(=O)O)cc1OC	nt	0.69
O=C(NCCCN1CCN(c2ccccc2)CC1)Nc1ccc(F)cc1F	-1.5	2.1
COc1ccc(C2CC(=O)N3CN(C(C)c4ccccc4)CSC3=C2C#N)cc1OC (stereo not given)	5.5*	1.1
Cc1sc(-n2cccc2)c(C(C)NC(=O)Nc2ccc(F)cc2)c1C (stereo not given)	-1.3	-0.1
COc1ccc(Nc2nc(NCCO)nc3c2cnn3C)cc1	nt	0.94
COc1cc(OC)cc(C(=O)Nc2nc3c(s2)Cc2cc(OC)ccc2-3)c1	-0.69	-0.26
COc1ccc(C2CC(=O)N3CN(Cc4cccnc4)CSC3=C2C#N)cc1 (stereo not given)	-0.28	1.2
Cn1ccc2cc(S(=O)(=O)N3CCN(C(=O)Nc4ccccc4Br)CC3)ccc21	nt	0.61
COC(=O)c1sccc1NC(=O)COCc1cc(-c2cccs2)on1	nt	0.14
c1ccc2c(OCCCOc3cccc4cccnc34)cccc2c1	6.2*	nt
COc1cc2c(NC3CCN(C)CC3)nc(N3CCCN(C)CC3)nc2cc1OCCCN(C)C	nt	12*
Cc1nnc2c(Oc3ccc(Cl)cc3)nc3ccccc3n12	16*	0.92
CCc1ccc(S(=O)(=O)Nc2cc(-c3c(O)ccc4ccccc34)c(O)c3ccccc23)cc1	0.58	nt
O=C1Nc2ccc([N+](=O)[O-])cc2C1=O	nt	-1.4
Cc1nnsc1C(=O)N1CCN(Cc2ccc3c(c2)OCO3)CC1	-0.26	nt
